Data on 54 compounds can be found in PMC4336329 (PLoS ONE, 2015).

In all, about 310,000 compounds went through this assay and about 2,200 (0.71%) showed an effect of 50% or more. Effects have a minus sign here. The list comes from a sample in which strong results are over-represented; it also holds similar structures and randomly drawn compounds.

The target in the test is human ether-à-go-go-related gene (hERG) potassium channel (human, UniProt Q12809). Nature of the test: primary screen, population patch clamp on CHO cells stably expressing hERG; higher = less effect of the substance.
Sequence of human ether-à-go-go-related gene (hERG) potassium channel (Q12809 whole entry, looked up): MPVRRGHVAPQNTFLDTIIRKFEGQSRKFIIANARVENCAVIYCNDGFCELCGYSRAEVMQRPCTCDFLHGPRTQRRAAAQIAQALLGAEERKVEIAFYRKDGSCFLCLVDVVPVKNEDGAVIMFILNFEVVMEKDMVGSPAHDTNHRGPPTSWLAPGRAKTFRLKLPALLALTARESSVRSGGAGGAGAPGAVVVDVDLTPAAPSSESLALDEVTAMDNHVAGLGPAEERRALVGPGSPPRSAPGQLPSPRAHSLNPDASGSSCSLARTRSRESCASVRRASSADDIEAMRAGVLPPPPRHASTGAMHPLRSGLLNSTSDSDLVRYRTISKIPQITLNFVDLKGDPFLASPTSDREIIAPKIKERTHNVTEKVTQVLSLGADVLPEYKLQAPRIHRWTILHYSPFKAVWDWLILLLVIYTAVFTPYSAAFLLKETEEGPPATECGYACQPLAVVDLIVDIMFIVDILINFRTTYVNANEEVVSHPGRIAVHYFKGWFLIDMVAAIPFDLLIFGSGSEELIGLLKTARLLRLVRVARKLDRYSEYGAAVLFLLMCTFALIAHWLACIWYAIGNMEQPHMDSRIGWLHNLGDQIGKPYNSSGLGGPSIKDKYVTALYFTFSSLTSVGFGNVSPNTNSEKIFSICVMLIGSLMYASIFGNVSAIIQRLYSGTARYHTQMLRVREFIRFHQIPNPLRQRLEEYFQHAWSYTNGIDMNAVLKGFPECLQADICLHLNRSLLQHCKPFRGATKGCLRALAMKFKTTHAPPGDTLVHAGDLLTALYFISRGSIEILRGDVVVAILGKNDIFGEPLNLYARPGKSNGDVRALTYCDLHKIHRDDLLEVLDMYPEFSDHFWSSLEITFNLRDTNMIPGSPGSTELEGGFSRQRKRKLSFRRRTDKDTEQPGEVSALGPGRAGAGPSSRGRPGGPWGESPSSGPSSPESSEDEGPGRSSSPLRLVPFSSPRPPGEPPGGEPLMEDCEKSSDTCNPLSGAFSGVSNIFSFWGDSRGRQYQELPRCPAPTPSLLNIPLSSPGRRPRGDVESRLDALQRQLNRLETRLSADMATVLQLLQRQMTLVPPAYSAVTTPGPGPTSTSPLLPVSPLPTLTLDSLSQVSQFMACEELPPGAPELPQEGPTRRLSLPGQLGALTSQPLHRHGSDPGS
As for `CCOC(=O)C1(Cc2ccccc2)CCN(Cc2cn[nH]c2-c2ccccc2)CC1`, the “hERG current change (%, negative = inhibition) at 1uM” value came to 1.58%.

`CCN1CCN(c2nc3c(c(=O)[nH]c(=O)n3C)n2Cc2ccccc2)CC1`: the “hERG current change (%, negative = inhibition) at 1uM” value was found to be 1.8%. The figure for `Cc1ccc(NC(=S)c2nc3ccccc3[nH]2)c(C)c1` is 14.6%; for `CCN1CCCC1CNC(=O)c1cc2ccc(OC)cc2[nH]1` (stereo not drawn) it is 5.34%; for `COc1ccc(CNC(=O)C(C)Sc2nc3ccccc3c(=O)n2CCCN2CCOCC2)cc1` (stereo not drawn) it is -95%. The figure for `CC(C)CN(C(=O)CSc1nnc2ccccn12)C1CCS(=O)(=O)C1` (stereo not drawn) is 8.69%; for `CCCN1CCN(C(=O)c2oc3ccccc3c2NC(=O)COc2ccc(OC)cc2)CC1` it is -46.3%.

For `O=C(NCCCc1ccccc1)C1CCC(=O)N(CCc2ccc(Cl)cc2)C1` (stereo not drawn), the “hERG current change (%, negative = inhibition) at 1uM” value was -62.2%. With `O=C(CSc1nnc(-c2cccnc2)n1Cc1ccco1)c1ccc(Cl)cc1` the figure was -21.1%. With `CC(=O)NS(=O)(=O)c1ccc(NC(=O)CC(C)c2ccccc2)cc1` (stereo not drawn) the figure was 2.97%; with `CCC(=O)Nc1ccc(-c2nnc(SCC(=O)NCC3CCCO3)n2C)cc1` (stereo not drawn), 14.4%.

For `CCCc1cc(=O)[nH]c(SCC(=O)NC)n1`, the “hERG current change (%, negative = inhibition) at 1uM” value is -0.511%. Turning to `COC(=O)c1cc(NC(=O)CN2CCC(C(N)=O)(N3CCCCC3)CC2)cc(C(=O)OC)c1`, the “hERG current change (%, negative = inhibition) at 1uM” value is 5.65%. Regarding `COc1ccc(Cc2nc3ccc(C(=O)NC(C)c4cn(C)nc4C)cc3o2)cc1` (stereo not drawn), the “hERG current change (%, negative = inhibition) at 1uM” value was 9.59%.

Turning to `COc1ccc(-c2[nH]ncc2CN(C)C(C)c2ccncn2)c(F)c1` (stereo not drawn), the “hERG current change (%, negative = inhibition) at 1uM” value was 1.94%. The figure for `CCOC(=O)C(CC)Sc1nc2c(c(=O)[nH]c(=O)n2C)n1CCc1ccccc1` (stereo not drawn) is -30.9%. For the compound `COc1ccc(O)c(CN2CCC(n3nccc3NC(=O)C3CCCC3)CC2)c1`, the “hERG current change (%, negative = inhibition) at 1uM” value came out at -28.4%. Turning to `CCN(CC)CCNC(=O)c1cc(-c2ccco2)nc2ccccc12.Cl`, the “hERG current change (%, negative = inhibition) at 1uM” value is reported as -55%. The figure for `CCc1ccc2[nH]c(=O)c(CN(CCN(C)C)C(=O)Nc3ccccc3OC)cc2c1` is -41.4%.

Take `COc1ccccc1C(=O)C1CCCN(C(=O)C2CCCC2)C1` (stereo not drawn): the “hERG current change (%, negative = inhibition) at 1uM” value came out at 8.68%. With `CC(/C=C/c1ccc(N(C)C)cc1)=N\N=C(/N)SC1CC(=O)N(c2ccc(C(=O)O)cc2)C1=O` (stereo not drawn) the figure was 3.7%; with `COc1ccc(C(=O)NC2CC2)cc1OC1CCN(Cc2ccccc2)CC1`, -82.9%. With `COc1ccc2c(c1)[nH]c1c(=O)n(CCN3CCCC3)cnc12` the figure was -17.4%; with `COCCNC(=O)C(c1cccs1)N(C(=O)Cn1nnc2ccccc21)c1ccccc1` (stereo not drawn), 2.32%; with `Cc1nc(S(=O)(=O)c2ccc(Cl)cc2)nc2c1CCC2`, 0.296%. The figure for `Cc1ccc(Cl)cc1NC(=O)C1CCCN(S(C)(=O)=O)C1` (stereo not drawn) is 7.81%. For `Cl.Clc1ccc(SCCOCCN2CCc3ccccc3C2)cc1`, the “hERG current change (%, negative = inhibition) at 1uM” value is listed as 8.68%. With `COc1ccc(NC(=O)C(=O)NCCN2CCN(C(=O)c3ccc(C)cc3)CC2)cc1` the figure was -28.6%; with `CCCCCn1c(CCCNC(=O)CC)nc2ccccc21`, -52.3%. The figure for `O=C(Oc1c(-c2ccco2)oc2ccccc2c1=O)c1cccnc1` is 16.2%. With `COc1ccc(C(=O)CCN2CCN(c3ccccc3OC)CC2)cc1.Cl` the figure was -4.48%; with `CCOC(=O)Cn1c2c(c(=N)c3c1CCC3)CCCC2.Cl`, 12.8%; with `OCC1(CCCc2ccccc2)CCN(Cc2cc(F)ccc2F)CC1`, -6.63%. Turning to `Cc1cc(-n2cccn2)ccc1CN1CCN(C2CCCC2)C(CCO)C1` (stereo not drawn), the “hERG current change (%, negative = inhibition) at 1uM” value was -54.2%.

In the case of `CCCCn1c(=O)c(C(=O)c2ccccc2)nc2ccccc21`, the “hERG current change (%, negative = inhibition) at 1uM” value is on record as 5.56%.

In the case of `Cl.O=S(=O)(c1ccccc1)N(CC(O)CN1CCCCC1)c1ccccc1` (stereo not drawn), the “hERG current change (%, negative = inhibition) at 1uM” value is given as -21%. The figure for `Cc1c(N=C2NC(=O)/C(=C/c3cccc([N+](=O)[O-])c3)S2)c(=O)n(-c2ccccc2)n1C` is 12.1%; for `CCCCn1c(=N)n(CC(O)COc2ccccc2)c2ccccc21` (stereo not drawn) it is -68%. In the case of `CCc1ccc(CN(C)C(=O)C2CCC(=O)N(Cc3cccc(OC)c3)C2)nc1` (stereo not drawn), the “hERG current change (%, negative = inhibition) at 1uM” value is 4.11%. In the case of `O=C(CSc1nc2ccccc2c(=O)n1Cc1ccco1)N1CCCC1`, the “hERG current change (%, negative = inhibition) at 1uM” value is listed as -81.3%. The figure for `Nc1ncnc(Nc2c(F)cccc2F)n1` is 7.67%; for `COc1ccc(-c2cc(=[NH+]c3cccc(C(=O)O)c3)c3cc(C)ccc3o2)cc1.[O-][Cl+3]([O-])([O-])[O-]` it is 6.72%; for `c1ccc2c(N3CCCCC3)nc(N3CCOCC3)nc2c1` it is -7.24%. The figure for `COC(=O)Nc1c(C(=O)OC)cc(OC)c(OC)c1OC` is 6.05%. The figure for `Cc1cccc(-n2c(SCC(=O)NC3CCCC3)nnc2-c2ccoc2C)c1` is -68.6%; for `O=C(N/C(=C\c1ccc2c(c1)OCO2)C(=O)N1CCOCC1)c1cccs1` it is -18.7%; for `Cc1ccc(C)c(NC(=S)N2CCN(CCO)CC2)c1` it is 5.15%.

On to `CCCCC(=O)O[C@]1(C(=O)CO)CC[C@H]2[C@@H]3CCC4=CC(=O)CC[C@]4(C)[C@H]3[C@@H](O)C[C@@]21C`, for which the “hERG current change (%, negative = inhibition) at 1uM” value turned out to be 11.4%. With `COc1ccc2[nH]cc(C(O)CN3CCN(c4ccccc4F)CC3)c2c1` (stereo not drawn) the figure was 8.35%; with `Nc1nc(CN2CCN(c3ccccn3)CC2)nc(Nc2ccc(F)cc2)n1`, -49%. The figure for `COc1ccc(C(=O)C2CCCN(Cc3cnc(C)s3)C2)cc1OC` (stereo not drawn) is 2.68%; for `CCn1cc(C(=O)NCCCN2CCCC(C)C2)c(=O)c2cc(S(=O)(=O)N(C)C3CCCCC3)ccc21` (stereo not drawn) it is -82%; for `NS(=O)(=O)c1ccc(O)c(N2C(=O)c3cccc4c(C(=O)O)ccc(c34)C2=O)c1` it is 10.3%.

For `Cc1ccc(OCC(O)CN2CCN(Cc3ccc4c(c3)OCO4)CC2)cc1C.Cl` (stereo not drawn), the “hERG current change (%, negative = inhibition) at 1uM” value worked out at 5.88%.
